TGFb inhibitor = qHTS for Inhibitors of TGF-b; HepG2 CAGA-GFP TGF-b/SMAD3 reporter, GFP fluorescence, 18 h; TGF-beta stimulated, 500 pg/mL final; Potency, µM (top dose mostly 46.1 µM), for the others: top-dose activity, negative = inhibition, most hits filed as inhibitors; 410,000 compounds, 1.2% hits; further: on the % scale 0 is the no-effect control and ±100 the full control effect; nearly all actives have a fitted effect of over 65% in size
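GFP signal (ex488/em500-530) from TGF-beta-stimulated HEPG2 CAGA-GFP cells, 500 pg/mL final, 18 h at 37 degrees C in DMEM plus 1% FBS, normalized to unstimulated and DMSO-stimulated controls.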
HT1080 IDH1KD tx = qHTS for induction of synthetic lethality in tumor cells producing 2HG: qHTS for the HT-1080-IDH1KD cell line; 360,000 compounds, 2% hits; Potency, µM (doses to about 46.1 µM), inactives show at the top dose activity, negative = toxicity, actives largely listed as cytotoxic; HT-1080 IDH1 knockdown viability, ATP luminescence, 48 h;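 further: 0% = DMSO wells and -100% = cell-free medium wells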
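Assay cells: HT-1080 with IDH1 knockdown, 750 per well, RPMI/5% FBS. Exposure: 48 h at 37 °C following 2 h pre-incubation. Read: CellTiter-Glo luminescence; fitted concentration-response, curve class assigned.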
ATXN2 expr inh = Primary qHTS for Inhibitors of ATXN expression; HEK-293 ATXN2-luciferase reporter, luminescence, 24 h; 360,000 compounds, 0.72% hits; Potency, µM (doses to about 57 µM), for the others: top-dose activity change, negative = inhibition, hits mostly inhibitors; further: on the % scale 0 is the no-effect control and ±100 the full control effect; nearly all actives have a fitted effect of over 55% in size
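qHTS (up to 57 uM final) was run with 24 h compound exposure of reporter cells at 37 °C. Each well was multiplexed: SteadyGlo luminescence measured ATXN2-luciferase expression after a fluorogenic Gly-Phe-AFC viability readout (25 uM final).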
ATXN viability = Viability Counterscreen for Primary qHTS for Inhibitors of ATXN expression; 400,000 compounds, 0.49% hits; S2 cells (HEK-293 line with an ATXN2-luciferase reporter) viability, CellTiter-Fluor protease fluorescence, 24 h; Potency, µM (titrated, usually from 56.7 µM), most hits filed as cytotoxic; further: nearly all actives have a fitted effect of over 40% in size
HepG2 viability = qHTS for Inhibitors of TGF-b: Cytotox Counterscreen; HepG2 CAGA-GFP viability, ATP luminescence, 18 h; Potency, µM (titrated, usually from 46.1 µM), for the others: top-dose activity change, negative = cytotoxicity, hits mostly cytotoxic; 410,000 compounds, 0.76% hits; AID 588856, 2011
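HepG2 CAGA-GFP cells (1000/well, DMEM with 1% FBS) received compound, then TGF-beta at 500 pg/mL final, and were incubated 18 hours at 37 degrees C. Viability was read by CellTiter-Glo luminescence. Media-only wells were set as complete cell-killing and DMSO as no toxicity.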
HT1080-NT tox = qHTS for induction of synthetic lethality in tumor cells producing 2HG: qHTS for the HT-1080-NT fibrosarcoma cell line | HT-1080-NT fibrosarcoma viability, CellTiter-Glo ATP luminescence, 48 h | Potency, µM (highest dose often 46.1 µM), inactives show at the highest dose activity, negative = less viability, usual class: cytotoxic | 360,000 compounds, 1.6% hits;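 further: NT is the 2HG producing partner of a matched IDH1 knockdown line; 0% = DMSO-treated cells and -100% = media-only wells without cells; nearly all actives have a fitted effect of over 55% in size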
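Read-out is CellTiter-Glo luminescence after 10 minutes at room temperature, following 48 hours' compound treatment of HT-1080-NT cells (750 cells/well, RPMI, 5% FBS, 37 degrees C).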
An asterisk follows results filed as active; i = inactive; ? = inconclusive; · = no result shown; [ ] = another dose, or the depositor's remark. Rows were chosen to be rich in hits. Some 3.8% of all compounds tested hit in one or more screens of this group. The call rests on the fitted dose curve; in most records, active means well fitted curve in the direction sought with a large enough effect; inconclusive means small, poorly fitted or top-dose-only effect, or another doubt; inactive means no such curve, though single readings can be large; an effect the other way counts as inactive or inconclusive. Potency means the concentration at half of the fitted maximal effect.

SMILES | TGFb inhibitor | HT1080 IDH1KD tx | ATXN2 expr inh | ATXN viability | HepG2 viability | HT1080-NT tox
O=S(=O)(NC1CCN(Cc2ccccc2)CC1)c1ccc(F)c(F)c1 | 6.9% | 3.2% | · | i | -19.9% | 5.6%
C[C@H](O)[C@@H]1C(=O)N2C(C(=O)O)=C(S[C@@H]3CN[C@H](CNS(N)(=O)=O)C3)[C@@H](C)[C@@H]12 | · | · | -0.7% | · | · | ·
O=C(Nc1ccc(F)cc1C(F)(F)F)C1CCN(c2ncccn2)CC1 | ? | · | 8.9% | i | 3.4% | ·
O=C(Cc1ccc(N2CCNC2=O)cc1)N1CCCC(Nc2cccc(F)c2)C1 (stereo not drawn) | ? | 5.8µM* | · | ? | -19.8% | ?
Cc1cc(C)c(NC(=O)CCn2c(=O)c3cccn3c3ccccc32)c(C)c1 | -12.0% | · | · | · | -22.5% | ·
COc1ccccc1-c1cc(C(=O)N/N=C/c2sccc2C)c2ccccc2n1 | -13.8% | -19.1% | 10.7% | i | -8.5% | -20.6%
C[C@@]12C(=O)Nc3ccccc3C(=O)N1[C@H]1c3cc(Cl)ccc3OC[C@@H]1[C@@H]2c1ccccc1 | -15.4% | 18.4µM* | -29.2% | i | -14.3% | ?
Cc1cccc(N2CCN(C(=O)c3cnn(-c4ccccc4)c3C3CCN(C(=O)OC(C)(C)C)CC3)CC2)c1C | -14.9% | · | · | · | -19.4% | ·
COc1cccc(CNc2nc(NC(C)C)nc3ccsc23)c1OC | ? | -19.0% | -31.6% | ? | -46.5% | 14.6µM*
CCOc1cc(C(Nc2cc(C)ccn2)c2ccc3cccnc3c2O)ccc1OC (stereo not drawn) | 0.794µM* | · | · | · | -49.4% | ·
COC(=O)c1ccc(Nc2nc(-c3ccc(C)cc3)nc3ccccc23)cc1 | 0.0% | · | 9.4% | i | -17.2% | ·
COc1ccc(CN(C)CC(O)COc2ccc(C(=O)c3ccccc3)cc2)c(OC)c1OC (stereo not drawn) | ? | ? | 0.0% | ? | -34.1% | 20.6µM*
CN(C)CCCN(C(=O)c1ccc(S(=O)(=O)N(C)C)cc1)c1nc2cc3c(cc2s1)OCO3 | 3.4% | -12.0% | -30.5% | i | -9.6% | -18.5%
Cc1cc(OCC(O)CNC(C)c2ccccc2)ccc1C(C)C (stereo not drawn) | ? | 18.4µM* | -13.3% | ? | -116.2% | 23.1µM*
CC(=O)Cc1nsc(NC(=O)c2ccc(-c3cccc(C(F)(F)F)c3)o2)n1 | -7.3% | -15.1% | -6.0% | i | 0.5% | -15.3%
CCOc1cc(/C=N/Nc2nn3cnnc3c3ccccc23)ccc1O | -0.1% | ? | 2.6% | i | -60.5% | ?
Cc1nn(-c2ccccc2)c(Cl)c1CN(C(=O)CCl)c1cccc2ccccc12 | ? | 5.17µM* | ? | 28.2µM* | -112.6% | 4.11µM*
CCN(CC)CCN(Cc1cc2ccc(C)cc2[nH]c1=O)C(=S)Nc1ccccc1C(=O)OC | 16.6% | 18.4µM* | 3.4%[11.3 µM] | i | -11.2% | ?
COc1cccc(OCCNc2cc(Cl)ccc2[N+](=O)[O-])c1 | -19.8% | 2.3%[9.24 µM] | 33.8% | i | -87.0% | 0.7%
COC(=O)c1ccc([C@H]2Nc3ccc(S(=O)(=O)Nc4cccc(C)c4)cc3[C@H]3C=CC[C@H]32)cc1 | 6.31µM* | · | -21.4% | ? | -23.5% | ·
Cn1nnnc1Sc1ncnc2scc(-c3cccc4c3sc3ccccc34)c12 | 10µM* | · | 15.8µM* | ? | -45.3% | ·
Cc1ccc(S(=O)(=O)/C(=C/Cl)NC(=O)c2ccccc2)cc1 | ? | 20.6µM* | 10µM* | ? | -2.5% | ?
O=C(NCCCCc1ccccc1)NC[C@@H]1CC[C@@H](Cc2ccc(-c3ccccc3)cc2)O1 | ? | -21.4% | 0.0% | i | -26.1% | -16.4%
O=C(/C=C/Sc1ccccc1)c1ccccc1 | 10µM* | 5.62µM* | ? | · | 15.8µM* | 2.82µM*
O=C(CSc1ncccc1-c1nc2ccccc2[nH]1)NCc1ccco1 | -6.9% | ? | 62.3% | i | -16.8% | ?
SMILES | TGFb inhibitor | HT1080 IDH1KD tx | ATXN2 expr inh | ATXN viability | HepG2 viability | HT1080-NT tox
Cc1cccc(C)c1OCc1cc(=O)n2c(-c3ccccc3)csc2n1 | 10µM* | · | -8.9% | i | -32.7% | ·
C[C@@H](CN1C2=NC[C@H](Cc3ccccc3)N2C[C@H]1Cc1ccc(O)cc1)NC(=O)CCC1CCCCC1 | ? | ? | 28.2µM* | 22.4µM* | -104.2% | ?
COc1ccccc1-c1cc(C(F)(F)F)nc(S(=O)(=O)CCCC(=O)Nc2cc(Br)ccc2O)n1 | -26.8% | · | 53.3% | i | -28.3% | ·
Cc1cccc(OCCN2C(=O)C(=O)c3cc(C)ccc32)c1 | ? | ? | 32.3% | ? | -3.9% | 2.91µM*
N#C/C(=C\C=C\c1ccccc1[N+](=O)[O-])C(=O)NC1CCCCC1 | ? | 5.2% | ? | ? | -30.2% | 4.4%
O=C(CNc1cccc([N+](=O)[O-])c1)N/N=C/c1ccc([N+](=O)[O-])o1 | 7.08µM* | ? | ? | i | -57.3% | ?
Cc1ccc(-n2[nH]c(C)c(/C=N/NC(=O)c3ccc(O)cc3O)c2=O)cc1 | -8.7% | 10.3µM* | ? | i | -50.7% | 2.06µM*
CN(C)c1ccc(/C=C/c2ccc3cc(N)ccc3n2)cc1 | 6.7% | · | · | · | -48.3% | ·
COc1cc(C(=O)NCC2(N(C)C)CCCCC2)ccc1OCc1ccccc1 | 10.5% | 9.2µM* | -0.6% | i | -25.1% | ?
COc1cc(OC)c(OC)cc1/C=C/c1nccc2ccccc12 | -20.1% | · | · | · | -16.8% | ·
Cc1ccccc1OCCNc1cc(N2CC(C)NC(C)C2)ccc1[N+](=O)[O-] (stereo not drawn) | ? | ? | ? | 23.8µM* | -116.5% | ?
C=CCNc1nc(NC2CCN(C)CC2)c2cc(OC)c(OC)cc2n1 | ? | · | · | · | -48.8% | ·
CN(C)CC/C=C1\c2ccccc2Sc2cc(F)c(Cl)cc21 | ? | 11.6µM* | -17.8% | ? | -41.6% | 25.9µM*
CCNC(=O)COc1ccc(/C=C2\COc3ccccc3C2=O)cc1OC | ? | 25.9µM* | ? | ? | -24.2% | ?
Cc1ccc(S(=O)(=O)Nc2cc(Cl)c(O)c3ncccc23)cc1 | 6.31µM* | ? | 11.2µM* | i | 2.82µM* | -22.6%
O=C(Cc1cccs1)Nc1c(C(=O)Nc2ccc(F)cc2)oc2ccccc12 | -8.4% | · | 1.2% | i | 2.2% | ·
CC(=O)c1c(C)nc2ccccc2c1N | -3.4% | 0.7% | -5.7% | i | 0.2% | -1.3%
COc1cc(C(=O)Nc2ccc(Cl)c(C(F)(F)F)c2)cc(OC)c1OC | 0.0% | -17.2% | 4.6% | i | 8.4% | ?
